{"source": "the supplement of paper PMC4237247", "note": "Where a name gives a salt, the structure may show the parent alone.", "data": [{"tested_on": "HeLa", "test": "percent cells in G2/M phase; higher = more G2/M arrest", "settings": "10 µM; 20 h", "experimental": "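HTS of 79,827 drug-like compounds at 10 uM. HeLa cells in 384-well plates were treated for 20 h, fixed, stained with Vybrant DyeCycle Green and scanned on an Acumen eX3 cytometer to give per-well cell cycle profiles (% cells in each phase). The plate Z' was 0.51. Only hits are listed: G1 hits >4 SD and S hits >5 SD from the mean.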", "units": {"percent cells in G2/M phase": "%"}, "values": [{"compound": "Cn1c(SCc2ccccc2)nc2ccccc2c1=O", "note": "(hit class: S-phase inhibitor)", "percent cells in G2/M phase": 15.4}, {"compound": "COc1ccc(CSc2nncn2N)cc1", "note": "(hit class: S-phase inhibitor)", "percent cells in G2/M phase": 15.1}, {"compound": "COc1ccc(C(=O)c2coc3ccc(OC)cc3c2=O)cc1", "note": "(hit class: G1-phase inhibitor)", "percent cells in G2/M phase": 19}, {"compound": "Cc1ccc(-c2cc(-c3ccccc3Cl)[nH]n2)c(O)c1", "note": "(hit class: G1-phase inhibitor)", "percent cells in G2/M phase": 17.1}, {"compound": "Cc1cc([N+](=O)[O-])ccc1NCc1ccc(F)c(F)c1", "note": "(hit class: G1-phase inhibitor)", "percent cells in G2/M phase": 18.3}, {"compound": "C[C@@H]1C[C@H]2[C@@H]3C[C@H](F)C4=CC(=O)C=C[C@]4(C)[C@@]3(Cl)[C@@H](O)C[C@]2(C)[C@H]1C(=O)COC(=O)C(C)(C)C", "note": "[Clocortolone pivalate] (hit class: S-phase inhibitor)", "percent cells in G2/M phase": 30.1}, {"compound": "Nc1ccn([C@H]2CC[C@@H](CO)O2)c(=O)n1", "note": "[Zalcitabine] (hit class: S-phase inhibitor)", "percent cells in G2/M phase": 29.8}, {"compound": "O=C(COc1ccc(Cl)cc1)NC(Cc1c[nH]c2ccccc12)C(=O)O", "note": "(configuration not stated) (hit class: G1-phase inhibitor)", "percent cells in G2/M phase": 20.6}, {"compound": "c1ccc2c(c1)Nc1nc3ccccc3nc1O2", "note": "(hit class: G1-phase inhibitor)", "percent cells in G2/M phase": 21.4}, {"compound": "O=C1c2c(O)ccc(O)c2C(=O)c2c(NCCNCCO)ccc(NCCNCCO)c21", "note": "[Mitoxantrone dihydrochloride] (hit class: G1-phase inhibitor)", "percent cells in G2/M phase": 0.73}, {"compound": "C[C@@H]1CCC[C@H](C)N1NC(=O)c1ccc(Cl)c(S(N)(=O)=O)c1", "note": "[Clopamide] (hit class: G1-phase inhibitor)", "percent cells in G2/M phase": 15.9}, {"compound": "CCN(CC)Cc1c(O)ccc2c(=O)c(-c3ccccc3)coc12", "note": "(hit class: S-phase inhibitor)", "percent cells in G2/M phase": 17}, {"compound": "Cc1cc(N2CCCCC2)c(F)cc1[N+](=O)[O-]", "note": "(hit class: S-phase inhibitor)", "percent cells in G2/M phase": 22.3}, {"compound": "CC(=O)C1=C(O)C(=O)N(CC(=O)O)C1c1ccccc1F", "note": "(configuration not stated) (hit class: S-phase inhibitor)", "percent cells in G2/M phase": 12.9}, {"compound": "CC[C@@H](C(=O)[C@@H](C)[C@@H](O)[C@H](C)CCc1ccc(C)c(O)c1C(=O)O)[C@H]1O[C@](CC)([C@H]2CC[C@](O)(CC)[C@H](C)O2)C[C@@H]1C", "note": "[Lasalocid sodium salt] (hit class: G1-phase inhibitor)", "percent cells in G2/M phase": 16.8}, {"compound": "COc1c(C)c2c(c(O)c1C/C=C(\\C)CCC(=O)O)C(=O)OC2", "note": "[Mycophenolic acid] (hit class: S-phase inhibitor)", "percent cells in G2/M phase": 28.6}, {"compound": "COc1[nH]c2ccccc2c1C=NO", "note": "(hit class: S-phase inhibitor)", "percent cells in G2/M phase": 12.8}]}]}
